Shown are actives, neighbours in structure and some others; about 0.9% of the full set was active somewhere.
HIV TAR-Tat: TAR RNA-Tat peptide displacers, HIV-1, primary screen, biochemical, FRET, FAM/TAMRA-labeled Tat; HIV-1 TAR RNA, Tat peptide displacement FRET; stronger effect = higher value; z-score (no concentration beside the values); hit rate 0.6% among 100,000; AID 1259389, 2018; active = z-score of 3 or more in at least 2 runs
CDC25B-CDK2 inh: primary biochemical HTRF screen for blockers of M-phase inducer phosphatase 2 binding to CDK2/cyclin A | P30305+P24941 | HTRF CDC25B-CDK2/CyclinA binding, anti-His/anti-Flag; stronger effect = higher value | z-score (test concentration not listed) | hit rate 0.72% among 94,000; in the data active = z-score above about 3.2
* hit, by the source's call; · = no result shown.

SMILES	HIV TAR-Tat	CDC25B-CDK2 inh
NC(=O)COCC(=O)N(c1ccccc1)c1ccccc1	-0.8	·
CCOC(=O)N1CCN(c2cc(NCC(=O)O)c3c4c(onc24)-c2ccccc2C3=O)CC1	-6.2	3.2*
CC1CCCN(c2cc(NCCO)c3c4c(onc24)-c2ccccc2C3=O)C1 (stereo not given)	2.7	-0.36
CCN(CC)c1ccc(NS(=O)(=O)c2cc3[nH]c(=O)c(=O)[nH]c3cc2C)c(C)c1	14*	·
C=C(C)Cn1c(=O)c2c(nc3n2CCN3c2cccc(C)c2)n(C)c1=O	1.7	·
CC(C)Nc1cc(N2CCN(C)CC2)c2noc3c2c1C(=O)c1ccccc1-3	9.7*	1.5
CC(C)(C)N[C@H]1CS(=O)(=O)C[C@@H]1S(=O)(=O)c1ccccc1	19*	-0.12
CCCCc1nn2c(=O)cc(CSc3n[nH]c(-c4ccc(Cl)cc4)n3)nc2s1	-1.7	·
Cc1cc2c(cc3c(SCC(=O)NCc4ccco4)nncn32)o1	27*	·
COc1ccccc1C1CC(=O)N2C(=C1C#N)SCC2(O)c1ccccc1 (stereo not given)	·	-7
Cn1c(=O)c2cc(C(=O)NC3CCCC3)sc2c2ccccc21	-0.7	3*
N#Cc1c(SCC(=O)NCC2CCCO2)nc2c(c1-c1ccco1)CC/C2=C/c1ccco1 (stereo not given)	20*	·
CSc1cccc(NC(=O)CSc2nc(-c3ccc(Cl)cc3)nc3cc(=O)[nH]n23)c1	18*	·
NCC(O)c1ccc(O)c(O)c1 (stereo not given)	·	5.4*
O=C1CN(Cc2ccccc2F)S(=O)(=O)c2ccccc2N1Cc1ccccc1	9.4*	·
C/C(=C\c1ccccc1)c1nnc2[nH]c(=O)n(C)c(=O)c2n1	19*	-0.65
C=CCOC(=O)C1=C(C)Nc2[nH]c(=O)[nH]c(=O)c2C1c1ccc(CC)cc1 (stereo not given)	·	-1.7
Cc1c(C(=O)N2CCN(c3ccccc3)CC2)sc2ncnc(N3CCN(c4ccccn4)CC3)c12	1.2	-1.7
COc1ccc(S(=O)(=O)c2c(C(=O)c3ccc(C)cc3)cnc3cc4c(cc23)OCCO4)cc1	0.27	6.7*
CCOc1ccc(C(=O)Nc2ccc3c(c2)C(=O)c2ccccc2C3=O)cc1	·	0.8
Nc1cccc2nsnc12	·	-2.1
CCC12CN3CC(CC)(CN(C1)C3c1cccc(OC)c1O)C2O (stereo not given)	0.4	0.01
Cc1ccc(-c2nc3nc4c(c(=O)n3[nH]2)CCCC4)cc1	-0.52	-1.6
CSc1nc2c(c(=O)[nH]1)C(c1ccc(O)c(O)c1)CC(=O)N2 (stereo not given)	18*	5.6
COc1ccc(OC)c(CN2CCN(Cc3ccc4c(c3)OCO4)CC2)c1	0.34	-0.45
SMILES	HIV TAR-Tat	CDC25B-CDK2 inh
Cc1ccccc1Nc1nc(NCCO)nc2c1cnn2C	-0.23	·
Cc1ccc(S(=O)(=O)NCCc2csc3nc(-c4ccccc4C)nn23)cc1C	0.21	·
O=C(COc1ccc(Br)cc1)Nc1ccc(-n2cnnn2)cc1	2.1	-0.52
CCCCOC(=O)c1c(N)n(-c2ccccc2OC)c2nc3ccccc3nc12	·	1.6
CSc1ccc(-c2nc3nc[nH]n3c2Nc2ccc(C)cc2)cc1	·	-0.12
O=C(CSc1ccsc1[N+](=O)[O-])Nc1c(F)cc(F)cc1Br	2.9	1.5
CCN(CC)CCNC(=O)C(C)n1nc(C)c2sc3ccccc3c2c1=O (stereo not given)	0.25	-1.3
Cc1cc(C)c(S(=O)(=O)Nc2ccc[nH]c2=O)c(C)c1	-1.9	9.4*
COc1cc(NC(=O)COc2ccc(-n3cnnn3)cc2)c(OC)cc1Cl	4.6*	-8.2
Cc1ccc(-c2nc(SCc3cc(=O)c4cccc(Cl)c4[nH]3)n[nH]2)cc1	0.33	·
CCOC(=O)CSc1ncnc2scc(-c3ccccc3)c12	1.8	-0.2
Cc1c(S(=O)(=O)c2ccc(Cl)cc2)nnn1-c1cc(F)ccc1F	-1.7	-0.68
COc1ccc(-n2nnnc2C2CCN(S(=O)(=O)c3ccc(S(C)(=O)=O)cc3)CC2)cc1	1.4	-0.93
Cc1oc2ccc(NS(=O)(=O)c3ccc(Cl)cc3)cc2c1C(=O)O	23*	3.9
COc1ccc(N2CCN(C(=O)C3CCN(c4ncnc5c4nc4n5CCCCC4)CC3)CC2)cc1	0.48	·
CCN1CCN(CCCNC(=O)c2c(N3CCCC3=O)c3cc(F)ccc3n2CC)CC1	0.72	·
O=C1c2cccc3c(SCCO)ccc(c23)C(=O)N1CCc1ccccn1	·	7.8*
CN1C(=O)C(C)(C)c2cc(S(=O)(=O)N(Cc3cccs3)C3CCCC3)ccc21	-0.61	·
CCSc1ncc2c(=O)n(CC(=O)NC3CCCC3)cnc2n1	0.72	·
CCCN1CCN(c2cc(NCCCOCC)c3c4c(onc24)-c2ccccc2C3=O)CC1	6.3*	1.9
Cc1cc(NCc2ccccc2)n2nc(Cc3cccc(F)c3)nc2n1	0.72	·
O=C1c2c(O)cc(O)cc2OC(c2ccc(O)c(O)c2)C1O (stereo not given)	·	-1
Cc1ccc(Cn2c(=O)n(CCC(C)C)c(=O)c3cccnc32)cc1	0.46	0.44
CCOc1ccc(OCC)c(NS(=O)(=O)c2c(C)[nH]c(C)c2C(=O)N2CCCC2)c1	-0.4	·
CCOc1ccc(S(=O)(=O)Nc2ccc3c(c2)N(S(=O)(=O)c2ccccc2)CCC3)cc1	0.39	·
SMILES	HIV TAR-Tat	CDC25B-CDK2 inh
Cc1c(C(=O)NCCCN2CCOCC2)sc2nc3n(c(=O)c12)CCCCC3	1.5	·
CCOC(=O)Cn1c(=O)c2c3c(sc2n(CC(=O)Nc2nccs2)c1=O)COC(C)(C)C3	2.9	-1.8
CCC(C)Nc1ncnc2sc(C(=O)O)c(C)c12 (stereo not given)	3.3	·
COC(=O)c1sccc1NC(=O)c1cccs1	·	6.7*
CNC(=O)c1c(NC(=O)c2cccc(Oc3ccccc3)c2)sc2c1CCC2	-0.82	·
OCCNCc1cccc(Oc2nnnn2-c2ccccc2)c1	0.8	·
Cc1ccc(-n2ncc3c(N4CCc5ccccc54)ncnc32)cc1	0.65	·
COc1ccc(N2CSC3=C(C#N)C(c4c(OC)ccc5ccccc45)CC(=O)N3C2)c(OC)c1 (stereo not given)	1.6	3.8*
Cc1cccc(-c2noc(CN(C)S(=O)(=O)c3ccccc3)n2)c1	0.87	0.66
CCn1c2ccccc2c2cc(CN3CCN(Cc4cccc([N+](=O)[O-])c4)CC3)ccc21	·	2.7
c1ccc(-n2nnnc2Oc2cccc(CNCc3cccnc3)c2)cc1	21*	·
CCOc1ccc(-c2cccc(NS(=O)(=O)c3cc(C)c(C)cc3OC)c2)nn1	0.73	·
Clc1ccccc1-c1ccc(-c2nn3c(-c4ccco4)nnc3s2)o1	0.54	15*
Cc1ccc(N2CSC3=C(C#N)C(c4cccs4)CC(=O)N3C2)cc1 (stereo not given)	-0.6	4.1*
O=c1cc(-c2cccnc2)nc2cc(-c3ccco3)[nH]n12	·	19*
COC(=O)c1sccc1NC(=O)Cc1cccs1	·	-1.3
Cc1ssc(=S)c1-c1ccccc1	·	5.7*
Nc1c(-c2nc(-c3ccccc3)cs2)c2ccccn2c1C(=O)c1cccs1	0.36	25*
N#Cc1c(NC(=O)C2CC(=O)OC23CCCCC3)sc2c1CCCCC2 (stereo not given)	0.83	-0.05
Cc1ccc(CCNc2c(-c3ccc(C(C)C)cc3)c(=O)c2=O)cc1	1.9	·
O=C(CN1CCOCC1)N1CCCc2c1c(=O)oc1ccc(O)cc21	·	-0.55
CC(=O)N1CCSc2ccc(S(=O)(=O)NCCC(C)C)cc21	0.57	·
Cc1c(C(=O)Nc2onc3c2CCCC3)oc2ccccc12	1.5	-2
COc1ccc(OC)c(NC(=O)CSc2nc3ccccc3c(=O)[nH]2)c1	2.6	·
